# Measurements reported in PubChem BioAssay (NCI).
# This is part of a sample that, as a whole, favours compounds with a hit. Of some 83,000 tested, about 20% had one in any assay.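 Assay: single dose, 48 h. Readout: percent growth (0 = no net growth; negative = cell death). Active: <10.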 Unmarked numbers belong to inactive results. Calls of active or inactive are those of the source.
# Legend:
# Experiment in all cases: NCI-60 one-dose screen, 48 h (100 = growth as untreated, 0 = no growth, -100 = all killed)
# SK-MEL-2 melanoma = settings: 10 µM unless noted
# EKVX NSCLC = settings: 10 µM unless noted
# SN12C renal = settings: 10 µM unless noted
# UO-31 renal = settings: 10 µM unless noted
# TK-10 renal = settings: 10 µM unless noted
# ACHN renal = settings: 10 µM unless noted
# CAKI-1 renal = settings: 10 µM unless noted
# A498 renal = settings: 10 µM unless noted
# CCRF-CEM leukemia = settings: 10 µM unless noted
# MOLT-4 leukemia = settings: 10 µM unless noted
# SR leukemia = settings: 10 µM unless noted
# RPMI-8226 leukemia = settings: 10 µM
# OVCAR-8 ovarian = settings: 10 µM unless noted
# OVCAR-5 ovarian = settings: 10 µM unless noted
# OVCAR-4 ovarian = settings: 10 µM unless noted
# SK-OV-3 ovarian = settings: 10 µM
# IGROV1 ovarian = settings: 10 µM unless noted
# OVCAR-3 ovarian = settings: 10 µM unless noted
# HS 578T breast = settings: 10 µM unless noted
# NCI/ADR-RES ovarian = settings: 10 µM unless noted
SMILES,growth (SK-MEL-2 melanoma),growth (EKVX NSCLC),growth (SN12C renal),growth (UO-31 renal),growth (TK-10 renal),growth (ACHN renal),growth (CAKI-1 renal),growth (A498 renal),growth (CCRF-CEM leukemia),growth (MOLT-4 leukemia),growth (SR leukemia),growth (RPMI-8226 leukemia),growth (OVCAR-8 ovarian),growth (OVCAR-5 ovarian),growth (OVCAR-4 ovarian),growth (SK-OV-3 ovarian),growth (IGROV1 ovarian),growth (OVCAR-3 ovarian),growth (HS 578T breast),growth (NCI/ADR-RES ovarian)
O=C1NC(=S)S/C1=C\c1cccc([N+](=O)[O-])c1,103%,90.4%,94.1%,65.1%,107%,89.2%,87.5%,96.1%,78.2%,85.5%,70.1%,62.8%,101%,96.9%,88.5%,104%,120%,100%,118%,96.8%
O=C1C(N2CCOCC2)=Cc2cccc3cccc1c23,110%,60.9%,106%,88.9%,98%,96.3%,108%,84.3%,102%,18.2%,40.8%,105%,96.1%,103%,90.5%,95.8%,112%,101%,86.1%,99.8%
Clc1ccc(Nc2nc(Nc3ccccc3)nc(Nc3ccc(-c4cc(-c5ccc(Cl)cc5)on4)cc3)n2)cc1,64.2%,69.5%,64%,41.7%,52.8%,47.1%,48.2%,43.9%,70.5%,52.2%,51.5%,50.8%,39.4%,87.2%,64.6%,91.2%,34.7%,71.6%,11.7%,51.4%
CCOC(=O)c1c(-c2cc(OC)c(OC)c(OC)c2)csc1N,101%,110%,105%,75.9%,93.3%,99.2%,68.1%,101%,83.7%,92.3%,27.2%,90.3%,106%,101%,118%,90.9%,84.3%,96.4%,104%,83.8%
COc1cc(CNCCCN2C(=O)c3ccc4c5c(ccc(c35)C2=O)C(=O)N(CCCNCc2cc(OC)c(OC)c(OC)c2)C4=O)cc(OC)c1OC,-71.8% (active),-72.9% (active),-98.9% (active),4.39% (active),-28.5% (active),-24.5% (active),36.9%,-11.5% (active),0.649% (active),-12.6% (active),-3.1% (active),-18.5% (active),-52% (active),-67.7% (active),-97% (active),-59.6% (active),-51.2% (active),-27.7% (active),-34.1% (active),71.1%
Nc1nc(N)c(C=Nc2ccc(Br)cc2)c(Nc2ccc(Br)cc2)n1,108%,86.4%,99.2%,75.2%,127%,73.3%,69.2%,83.1%,81.1%,64.7%,64.2%,113%,,79.3%,107%,104%,86.3%,149%,80.8%,77.6%
O=C(c1ccc2ncc(-c3nc(NC4CC4)ncc3F)n2c1)N1CCOCC1,27.7%,49.2%,30.1%,-33.4% (active),41.9%,0.254% (active),3.25% (active),-30.3% (active),19.5%,16%,3.87% (active),25.7%,18.5%,9.93% (active),63.2%,,8.94% (active),-22.2% (active),4.89% (active),48.2%
CCCCCCCCCCCCCCCC[N+]1(C)CCOCC1,57.7%,64.1%,15.4%,59.6%,-36.8% (active),62.8%,76.3%,48.8%,-42.1% (active),-57.8% (active),-29.4% (active),-33.9% (active),16.1%,13.8%,20.7%,,-43.1% (active),-5.72% (active),16%,94.9%
Cc1cc(O)cc2c1[C@H]1CC[C@]3(C)[C@@H](O)CC[C@H]3[C@@H]1C=C2,86.4%,105%,98.5%,98.4%,102%,96.7%,108%,118%,69.4%,79%,40.3%,80.8%,,114%,110%,115%,74.4%,,86.5%,53.2%
Cn1cc(C(=O)NCCC(=N)N)cc1NC(=O)CN=C(N)N,105%,103%,95.6%,84%,109%,102%,99.1%,108%,100%,103%,104%,110%,,88.9%,105%,110%,106%,112%,92.4%,94.2%
Cc1nn(CC(=O)O)c2c1C(=O)CC(C)(C)C2,113%,105%,101%,74%,89.9%,126%,97.4%,97.8%,99.6%,81.1%,89.1%,99.2%,,91.2%,101%,101%,94.1%,110%,102%,99.5%
O=C(COc1cccc(/C=C2\COc3ccccc3C2=O)c1)c1ccccc1,70.7%,84%,84.9%,75.1%,92.2%,86.8%,53.2%,86.9%,-32.7% (active),-21.9% (active),-62.4% (active),-51.1% (active),19.1%,,79.2%,98.7%,,80.3%,-28.2% (active),
O=C(c1ccccc1)C(Br)C(Br)c1cccc([N+](=O)[O-])c1 (stereo not given),69.8%,101%,67.1%,-74.8% (active),-25.4% (active),-87.9% (active),-25.5% (active),48.2%,-15.7% (active),3.67% (active),-33.3% (active),-19.4% (active),18.6%,73.9%,29.3%,,-29.7% (active),,91.9%,51.4%
COc1cccc(C2CC(=O)Nc3cc4c(cc32)CCC4)c1OC (stereo not given),36.5%,72.5%,77.2%,59.7%,70.1%,82.3%,40.8%,62.9%,3.82% (active),14.8%,3.06% (active),50.6%,,99.5%,76.2%,44.5%,57%,46.1%,67.7%,42.1%
Cc1ccc(N(CSc2ccc(Cl)cc2)CSc2ccc(Cl)cc2)cc1,86.2%,17.4%,30.3%,22.1%,92.2%,66.6%,28.8%,-22.4% (active),-7.51% (active),-16.3% (active),11.2%,6.09% (active),66.9%,79.1%,85.2%,,-10.3% (active),48.3%,45%,31.5%
OB(O)c1ccccc1,107%,108%,112%,91.3%,105%,107%,96.5%,106%,100%,96.9%,88%,102%,105%,108%,115%,,114%,114%,102%,104%
